The nature of assay [1]: inhibitors of TNFa-induced NFkB p65 translocation, primary screen, imaging, HUVEC, MLSMR starter and 10KST1 sets (AID 438;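 active = inhibition above 20% together with a positive visual image hit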;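 also: compound added about 3h40 before a 20 min TNFalpha stimulation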;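 as to inhibition: signal is the nuclear over cytoplasmic p65 intensity ratio per well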). As to conditions: HUVEC TNFa-induced p65 nuclear translocation; cell count: measured here: nuclei count (cytotoxicity indicator), at 2.08 µM; inhibition: at 2 µM, stronger effect = higher value, 0% TNFa-plus-vehicle, 100% no-TNFa wells.
Assay [2] can be described thus: reduction of polyQ htt aggregates in cells – imaging, exon1htt(103Q)mCFP cells, high-content imaging, primary screen (AID 483;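 active = visual image review flags a hit and inhibition of aggregation exceeds 20%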;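 also: compound exposure lasted 3 days before fixation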;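 as to nuclei count: percent of the per-plate median nuclei count of sample wells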). Conditions: exon1htt(103Q)mCFP cell line, aggregate imaging, at 2 µM; inhibition of aggregation: stronger effect = higher value; nuclei count: measured here: cell count, toxicity.
Assay [3] is described as follows: endothelial E-selectin expression blockers – imaging, HUVEC, immunofluorescence, MLSMR starter and 10KST1 sets, primary screen (AID 487;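 active = visually confirmed hit in the image check and inhibition above 20%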;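 as to inhibition: signal is fraction of cell area covered by stained E-selectin grains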;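 as to nuclei count: 100% = median nuclei count of all wells on the same plate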). As to conditions: HUVEC TNFalpha-induced E-selectin immunofluorescence imaging, at 2 µM; inhibition: stronger effect = higher value; nuclei count: measured here: cell number, toxicity.
The target in assay [4] is Voltage-gated potassium channel subunit beta-2 (Rattus norvegicus) (UniProt P62483). Put plainly: inhibitors of rat Kvbeta2 reductase activity – biochemical, NADPH fluorescence, primary screen (AID 622;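 active = fluorescence slope higher than the sample average by over 3 SD, cut at about -0.22 in these data, passing the limit was not always enough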;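 also: slope of raw intensity against log time taken from 70 to 1610 s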). Conditions: recombinant KvBeta, 4-cyanobenzaldehyde reduction, at 10 µM, stronger effect = higher value.
Assay [5] has the same target. Put plainly: enhancers of rat Kvbeta2 NADPH turnover – biochemical, NADPH fluorescence, primary screen (AID 623;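 active = NADPH fluorescence slope more negative than the mean of all samples by about 3 SD, 99.7% confidence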;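 also: fluorescence intensity change per second fitted from 20 to 320 s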). Conditions: Recombinant KvBeta, NADPH fluorescence decrease slope, 10 min; at 10 µM; stronger effect = lower value.
The target of assay [6] is Alpha-2C adrenergic receptor (Homo sapiens) (UniProt P18825). The assay can be described thus: compounds altering alpha2C-coupled GIRK flux – cell-based, HEK293 alpha2C/GIRK1/2, thallium flux, primary screen (AID 624;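 active = fluorescence slope after compound addition differing from the mean of all screened samples at 99.7% confidence, in either direction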;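 also: slope of fluorescence ratio to pre-addition baseline per second over 15 to 24 s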). Conditions: thallium flux BTC fluorescence, at 10 µM, actives lie on both sides.
The nature of assay [7]: blockers of RIG-like receptor reporter activation – cell-based, Sendai virus stimulus, luciferase, 10K MLSCN set, TLR/RLR signaling modifier project, primary screen (AID 602276;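 active = inhibition at or above 50% at 10 µM; inactive = inhibition below 50%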;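 also: firefly luciferase from ISG56 promoter only with Renilla not read in this screen; 0% = Sendai virus plus DMSO and 100% = medium plus DMSO without virus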). Conditions: HEK293 RL24 IRF3 luciferase reporter, at 10 µM, stronger effect = higher value. Background: A reporter such as luciferase makes a cellular process visible.
Assay [8] is described as follows: TLR3 IRF3 reporter activation blockers – cell-based, poly I:C stimulus, luciferase, 10K MLSCN set, primary screen (AID 602277). As to conditions: HEK293-TLR3 RL24 IRF3 luciferase reporter, at 10 µM, stronger effect = higher value.

Activity calls are given as the source filed them.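 The calls were made as follows, unless noted: active = inhibition of the reporter signal at or above 50%; inactive = inhibition below 50%.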

Sequence of Voltage-gated potassium channel subunit beta-2 (Rattus norvegicus) (P62483 whole entry, looked up): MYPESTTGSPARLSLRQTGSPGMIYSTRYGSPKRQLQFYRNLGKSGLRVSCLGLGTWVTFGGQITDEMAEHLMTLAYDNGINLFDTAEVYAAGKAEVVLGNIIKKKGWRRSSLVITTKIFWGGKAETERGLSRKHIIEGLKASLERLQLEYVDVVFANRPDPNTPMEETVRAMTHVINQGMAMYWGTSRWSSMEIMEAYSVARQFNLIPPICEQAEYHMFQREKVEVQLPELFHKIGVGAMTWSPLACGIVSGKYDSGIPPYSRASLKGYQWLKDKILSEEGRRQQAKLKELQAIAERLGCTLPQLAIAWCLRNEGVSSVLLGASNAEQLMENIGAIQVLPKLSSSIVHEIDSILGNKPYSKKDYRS
Sequence of Alpha-2C adrenergic receptor (Homo sapiens) (P18825 whole entry, looked up): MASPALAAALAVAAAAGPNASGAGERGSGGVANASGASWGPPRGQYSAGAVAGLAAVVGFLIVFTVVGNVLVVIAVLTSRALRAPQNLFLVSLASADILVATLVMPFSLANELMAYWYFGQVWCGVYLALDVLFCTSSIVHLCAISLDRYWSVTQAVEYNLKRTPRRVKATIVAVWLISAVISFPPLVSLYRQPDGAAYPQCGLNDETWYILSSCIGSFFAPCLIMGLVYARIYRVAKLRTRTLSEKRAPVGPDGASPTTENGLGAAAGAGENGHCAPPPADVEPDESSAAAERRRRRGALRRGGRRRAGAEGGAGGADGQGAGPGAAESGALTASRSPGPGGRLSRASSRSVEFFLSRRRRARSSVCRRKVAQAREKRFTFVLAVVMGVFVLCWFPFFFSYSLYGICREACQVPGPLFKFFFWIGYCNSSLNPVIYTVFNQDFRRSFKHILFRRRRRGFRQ

Take `CCOC(=O)C1=C(C)NC(C)=C(C(=O)OCC)C1C(=O)OC1CCOC1=O` (centres undefined): the cell count in assay [1] was found to be 653. Further, the inhibition (commonly the change of the read-out against control, counted positive when it falls) in assay [1] was -4.7% (inactive); in assay [3], -121% (inactive); in assay [7] it was 9.93% (inactive); in assay [8] it was 20% (inactive). The inhibition of aggregation in assay [2] is 5.7% (inactive). Moreover, the nuclei count stood at 112% in assay [2] and 103% in assay [3]. For the same molecule, the fluorescence slope in assay [4] was -0.587 (inactive). Also, the NADPH fluorescence slope in assay [5] was -2.6e-05 (inactive). Further, the slope in assay [6] is 0.00602 (inactive).
For `COc1cccc(CNc2nc3nc(C)c(Cl)c(C)n3n2)c1`, the cell count in assay [1] was 343. Also, the inhibition in assay [1] is 2.8% (inactive); in assay [3] it was 50.1% (inactive); in assay [7], -16.5% (inactive); in assay [8], 98.2% (active). Further, the inhibition of aggregation in assay [2] was -5% (inactive). Besides, the results for the nuclei count in assay [2] and in assay [3] were 86.4% and 83.7%, respectively. Also, in assay [4], the fluorescence slope was -0.375 (inactive). Moreover, the NADPH fluorescence slope in assay [5] was 2.9e-05 (inactive). Moreover, the slope in assay [6] is 0.00679 (inactive).
With `CC(C)(C)OC(=O)N1CC=C2C(C#N)=C(N)C(C#N)(C#N)C(c3cccs3)C2C1` (centres undefined), the cell count in assay [1] came to 828. For the same molecule, the inhibition in assay [1] was 2.4% (inactive); in assay [3], -132% (inactive); in assay [7] it was 13.2% (inactive); in assay [8], 8.03% (inactive). In addition, in assay [2], the inhibition of aggregation was 16.5% (inactive). Moreover, the nuclei count in assay [2] was determined as 102%; in assay [3] it was 106%. The fluorescence slope in assay [4] is -0.476 (inactive). In assay [5], the NADPH fluorescence slope was -2.5e-05 (inactive). Besides, the slope in assay [6] is 0.00419 (inactive).
As for `Cc1ccccc1-n1c(=O)cc(N2CCN(C(=O)c3ccco3)CC2)[nH]c1=O`, in assay [1], the cell count is 543. Besides, the inhibition in assay [1] is 12.5% (inactive); in assay [3], -8.4% (inactive); in assay [7] it was 13.5% (inactive); in assay [8], 12.4% (inactive). In assay [2], the inhibition of aggregation is 6.9% (inactive). Also, the nuclei count in assay [2] came to 116%; in assay [3] it was 99.7%. In addition, the fluorescence slope in assay [4] was -0.598 (inactive). Besides, in assay [5], the NADPH fluorescence slope was 1.7e-05 (inactive). Moreover, the slope in assay [6] was 0.00562 (inactive).
Take `COCCn1nnnc1C(c1cccs1)N1CCN(c2cc(C)ccc2C)CC1` (centres undefined): in assay [1], the cell count came out at 203. The inhibition in assay [1] was 11.4% (inactive); in assay [3], -2.6% (inactive); in assay [7], 11.1% (inactive); in assay [8] it was 16.2% (inactive). The inhibition of aggregation in assay [2] is -9% (inactive). Also, the nuclei count in assay [2] amounted to 84.8%; in assay [3] it was 96.9%. The fluorescence slope in assay [4] was -0.618 (inactive). Besides, in assay [5], the NADPH fluorescence slope was 2e-05 (inactive). The slope in assay [6] was 0.00567 (inactive).
Turning to `COc1cccc(Nc2cc(C)nc3ccccc23)c1`, the cell count in assay [1] was 259. The inhibition is 2.1% (inactive) in assay [1], -1% (inactive) in assay [3], -11.6% (inactive) in assay [7] and 99.5% (active) in assay [8]. Besides, in assay [2], the inhibition of aggregation is 11.8% (inactive). Also, the nuclei count in assay [2] was 78.5%; in assay [3] it was 105%. Besides, the fluorescence slope in assay [4] was -0.412 (inactive). Moreover, in assay [5], the NADPH fluorescence slope is -6.3e-06 (inactive). For the same molecule, the slope in assay [6] was 0.00478 (inactive).
As to `OC1C[N+]2(CCCCC2)C1`, the cell count in assay [1] was 278. Further, the inhibition in assay [1] was 9.3% (inactive); in assay [3] it was 62.9% (active); in assay [7], 11.5% (inactive); in assay [8], 10.3% (inactive). Moreover, the inhibition of aggregation in assay [2] is -10.6% (inactive). Further, the values for the nuclei count in assay [2] and in assay [3] were 104% and 111%, respectively. In addition, the fluorescence slope in assay [4] was -0.497 (inactive). Moreover, in assay [5], the NADPH fluorescence slope was -5.4e-05 (inactive). The slope in assay [6] is 0.00461 (inactive).
`O=C1NC(Nc2ccccn2)(C(F)(F)F)C(=O)N1c1ccc(F)cc1` (centres undefined): the cell count in assay [1] was found to be 483. Also, the inhibition was -1.9% (inactive) in assay [1], -79.1% (inactive) in assay [3], 13.9% (inactive) in assay [7] and 6.37% (inactive) in assay [8]. For the same molecule, the inhibition of aggregation in assay [2] is -9.8% (inactive). Also, the nuclei count worked out at 110% in assay [2] and 111% in assay [3]. The fluorescence slope in assay [4] is -0.582 (inactive). Further, the NADPH fluorescence slope in assay [5] was -4.6e-05 (inactive). In addition, the slope in assay [6] is 0.00277 (inactive).
Consider `O=C(c1cnc2n(c1=O)CCS2)N1CCc2ccccc21`, for which the cell count in assay [1] was determined as 529. The inhibition is 9.1% (inactive) in assay [1], -39.6% (inactive) in assay [3], 14.9% (inactive) in assay [7] and 27% (inactive) in assay [8]. In assay [2], the inhibition of aggregation is -15.5% (inactive). For the same molecule, the nuclei count in assay [2] and in assay [3] was 114% throughout. Besides, the fluorescence slope in assay [4] was -0.51 (inactive). Besides, the NADPH fluorescence slope in assay [5] is 4.8e-06 (inactive). Also, the slope in assay [6] is 0.00669 (inactive).
Take `c1ccc(CCn2nnnc2C(c2cccs2)N2CCOCC2)cc1` (centres undefined): in assay [1], the cell count worked out at 675. Besides, the inhibition in assay [1] was -8.6% (inactive); in assay [3], -74.9% (inactive); in assay [7] it was 4.38% (inactive); in assay [8] it was 17.4% (inactive). The inhibition of aggregation in assay [2] is -16% (inactive). Moreover, the nuclei count in assay [2] was 124%; in assay [3], 106%. For the same molecule, in assay [4], the fluorescence slope is -0.488 (inactive). For the same molecule, the NADPH fluorescence slope in assay [5] is -0.000173 (inactive). Besides, in assay [6], the slope is 0.00462 (inactive).
Turning to `CCOc1ncccc1C(=O)Nc1ccc(Cl)cc1`, in assay [1], the cell count was found to be 861. Moreover, the inhibition in assay [1] is -15% (inactive); in assay [3] it was -36.9% (inactive); in assay [7], 10.1% (inactive); in assay [8], 35.6% (inactive). Moreover, in assay [2], the inhibition of aggregation was -9.2% (inactive). Also, the results for the nuclei count in assay [2] and in assay [3] were 121% and 105%, respectively. For the same molecule, in assay [4], the fluorescence slope is -0.44 (inactive). In addition, the NADPH fluorescence slope in assay [5] was -3.2e-06 (inactive). The slope in assay [6] was 0.0068 (inactive).
Consider `O=C1c2ccccc2C(=O)N1CC(O)Cn1nnc2ccccc21` (centres undefined), for which the cell count in assay [1] was 480. Besides, the inhibition in assay [1] is -22.3% (inactive); in assay [3], -47.9% (inactive); in assay [7] it was 3.12% (inactive); in assay [8] it was 4.4% (inactive). Moreover, in assay [2], the inhibition of aggregation is -0.2% (inactive). For the same molecule, the nuclei count in assay [2] is 116%; in assay [3], 99.5%. Besides, in assay [4], the fluorescence slope was -0.521 (inactive). The NADPH fluorescence slope in assay [5] is -4.1e-05 (inactive). Moreover, the slope in assay [6] was 0.00496 (inactive).
As for `CCC1CCCCN1CCCNC(=O)CC1Oc2ccc(C)cc2NC1=O` (centres undefined), the cell count in assay [1] is 810. The inhibition was -1.8% (inactive) in assay [1], -71% (inactive) in assay [3], 5.08% (inactive) in assay [7] and 29.6% (inactive) in assay [8]. For the same molecule, the inhibition of aggregation in assay [2] is 13.7% (inactive). Also, the nuclei count turned out to be 105% in assay [2] and 107% in assay [3]. The fluorescence slope in assay [4] was -0.499 (inactive). The NADPH fluorescence slope in assay [5] is -3.5e-05 (inactive). Besides, in assay [6], the slope was 0.00565 (inactive).
Consider `O=C(CN1C(=O)CCS(=O)(=O)c2ccccc21)NCc1ccc(F)cc1`, for which, in assay [1], the cell count was 529. The inhibition in assay [1] was -7.7% (inactive); in assay [3], -92.3% (inactive); in assay [7], 15.3% (inactive); in assay [8] it was 8.14% (inactive). Also, in assay [2], the inhibition of aggregation was 13.4% (inactive). Also, the figures for the nuclei count in assay [2] and in assay [3] were 95.8% and 124%, respectively. For the same molecule, the fluorescence slope in assay [4] was -0.395 (inactive). Also, the NADPH fluorescence slope in assay [5] was -7.6e-05 (inactive). Also, the slope in assay [6] was 0.00557 (inactive).

Values taken from PubChem BioAssay.
